SMILES strings stand for the structures. For some of these results: Potency and affinity values are given separately. The source made the active and inactive calls.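 How the source made its calls, unless noted: active means primary screen active and over 50% activation in each of two duplicate runs; inactive means the rest.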

Experiment [1] deals with TRPC4 beta (transient receptor potential cation channel C4), mouse. Description: activators of mouse TRPC4 channel, confirmation, cell-based, Fluo4 calcium, HEK293 TRPC4beta/mu-opioid, duplicates, 10 µM (AID 2426;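 active means fluorescence ratio normalized to control raised more than 50% in primary screen plus both repeat runs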). The note with it: Fluo4 calcium fluorescence, at 10 µM; stronger effect = higher value.
For experiment [2], the system named is transient receptor potential cation channel C4 beta (TRPC4), mouse. Description: activators of mouse TRPC4 channel, confirmation, cell-based, second round, Fluo4, HEK293 TRPC4beta/mu-opioid, 1 µM (AID 2461). The following applies: Fluo4 calcium fluorescence, at 1 µM; stronger effect = higher value.
For experiment [3], the system named is TRPC4 (transient receptor potential cation channel C4 beta), mouse. Description: positive allosteric modulators of mouse TRPC4, confirmation, cell-based, second round, Fluo-4, HEK293 TRPC4beta/mu-opioid, 1 µM (AID 2554;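 active means primary screen hit whose fluorescence ratio, in both repeats, exceeds the weak agonist control mean by 3 SD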). The note with it: DAMGO EC20, Fluo-4 calcium flux, at 1 µM; stronger effect = higher value.
Experiment [4] has as its system TRPC4 beta (transient receptor potential cation channel C4), mouse. Description: positive allosteric modulators of mouse TRPC4, confirmation, cell-based, Fluo-4, HEK293 TRPC4beta/mu-opioid (AID 2555;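 active means primary screen hit whose calcium fluorescence ratio, in both repeats, exceeds the weak agonist control mean by 3 SD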). The following applies: DAMGO EC20, Fluo-4 calcium flux, at 10 µM; stronger effect = higher value.
Experiment [5] deals with Short transient receptor potential channel 4 (Mus musculus) (UniProt Q9QUQ5). Description: inhibitors of mouse TRPC4 channel, confirmation, cell-based, Fluo4, HEK293 TRPC4beta/mu-opioid (AID 2636;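 active means calcium signal cut by more than 3 SD below the full-agonist control yet still positive, in both repeats and the earlier primary screen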). The following applies: DAMGO, Fluo4 calcium flux, at 10 µM; stronger effect = higher value.
Experiment [6] has the same target. Description: inhibitors of mouse TRPC4 channel, confirmation, cell-based, second round, Fluo4, HEK293 TRPC4beta/mu-opioid, 1 µM (AID 2637;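 active means calcium signal ratio cut to more than 3 SD under the fully stimulated control mean yet still positive, in both repeats and the primary screen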). The following applies: Fluo4 calcium flux, DAMGO, at 1 µM; stronger effect = higher value.
Experiment [7] shares this target. Description: mouse TRPC4 channel activators, dose response, cell-based, HEK293 TRPC4/mu-opioid, Fluo-4 calcium (AID 434937;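 active means primary screen activator hit with a dose response curve and TRPC4 channel activation at any tested dose; inactive means no activation, no dose response, or not a primary hit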). The note with it: HEK293 TRPC4 cells, Fluo-4 calcium fluorescence ratio; series mostly up to 20 µM.
The target is the same in experiment [8]. Description: TRPC4 positive allosteric modulators, dose response, cell-based, HEK293 TRPC4/mu-opioid, Fluo-4 calcium, EC20 DAMGO (AID 434941;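 active means earlier screen potentiator hit that boosts the TRPC4 ion channel at some dose, with a dose response; inactive means no potentiation, no dose response, or not a prior hit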;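 further: calcium entry triggered by an EC20 dose of DAMGO at the co-expressed mu-opioid receptor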). The note with it: HEK293 TRPC4/mu-opioid cells, Fluo-4 calcium fluorescence; series mostly up to 20 µM.
For experiment [9] the target is unchanged. Description: mouse TRPC4 channel inhibitors, dose response, cell-based, HEK293 TRPC4/mu-opioid, Fluo-4 calcium (AID 434942;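 active means primary screen inhibitor hit that blocks the TRPC4 channel at some tested dose, yielding a dose curve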). The note with it: HEK293 TRPC4/mu-opioid cells, DAMGO-evoked Fluo-4 calcium ratio; series mostly up to 20 µM.
Experiment [10] deals with Short transient receptor potential channel 6 (Mus musculus) (UniProt Q61143). Put plainly: inhibition of mouse TRPC6 channel, confirmation, selectivity assay for TRPC4 inhibitor project, cell-based, HEK293, membrane potential dye, duplicate (AID 434948;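 active means active in primary screen and both duplicates, each dropping signal beyond three positive-control SD with fluorescence still positive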). The note with it: HEK293 TRPC6, membrane potential dye fluorescence, at 10 µM, stimulated with maximal-effect acetylcholine; stronger effect = higher value.

Experiment [11] has the same target. Put plainly: activation of mouse TRPC6 channel, confirmation, selectivity assay for TRPC4 activator project, cell-based, HEK293, membrane potential dye, duplicate (AID 434950;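 active means membrane potential signal rise above negative control mean plus 3 SD in both duplicates, also active in the earlier TRPC4 screen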). The following applies: HEK293 TRPC6, membrane potential fluorescence, at 10 µM; stronger effect = higher value.
Experiment [12] shares this target. Description: TRPC6 potentiation by TRPC4 potentiator hits, confirmation, selectivity assay for TRPC4 potentiator project, HEK293 cells, membrane potential dye, duplicate (AID 434952;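 active means compound raising the membrane signal above positive-control mean plus 3 SD in both repeats, and a primary screen hit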). The note with it: HEK293 TRPC6, membrane potential dye fluorescence, at 10 µM, maximal acetylcholine added after compound; stronger effect = higher value.
Experiment [13] deals with Short transient receptor potential channel 4 (Mus musculus) (UniProt Q9QUQ5). Put plainly: calcium flux activators in TRPC4/5HT1a cells, counter-screen for TRPC4 activator project, cell-based, second counter screen, HEK293 TRPC4/5HT1a, Fluo-4 (AID 434977;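 active means calcium signal rise above buffer-control mean plus 5 SD in both duplicates, and also a hit in the primary screen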). The following applies: Fluo-4 calcium flux, at 10 µM; stronger effect = higher value.
The nature of experiment [14]: calcium flux inhibitors in TRPC4/5HT1a cells, confirmation, counter-screen for TRPC4 inhibitor project, cell-based, second counter screen, HEK293 TRPC4/5HT1a, Fluo-4 (AID 434978;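 active means primary screen active whose calcium signal fell more than 3 SD beyond the full-serotonin control mean in both duplicate plates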;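 further: serotonin given first at submaximal then at maximal dose after compound preincubation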). The note with it: Fluo-4 calcium flux, at 10 µM, serotonin added to trigger calcium flux; stronger effect = higher value.
The subject of experiment [15] is TRPC4 (mouse), co-expressed with 5HT1a in HEK293. Put plainly: calcium flux potentiators in TRPC4/5HT1a cells, confirmation, counter-screen for TRPC4 potentiator project, cell-based, second counter screen, HEK293 TRPC4/5HT1a, Fluo-4 (AID 434979;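 active means signal rise over 3 SD above mean of control wells given weak agonist, in both repeats and first screen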). The note with it: Fluo-4 calcium flux, at 10 µM, serotonin added at its EC20 dose; stronger effect = higher value.
Experiment [16] in a line: calcium flux activation in mu-opioid HEK293 cells, confirmation, counter-screen for TRPC4 activator project, cell-based, HEK293 mu-opioid receptor line (AID 449723;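 active means hit in primary screen, with calcium signal over 5 SD above buffer well mean in both duplicates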;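 further: counter screen cells carry the mu-opioid receptor alone and lack TRPC4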). The following applies: Fluo-4 calcium fluorescence, at 10 µM; stronger effect = higher value.
The nature of experiment [17]: calcium flux enhancement in mu-opioid HEK293 cells, confirmation, counter-screen for TRPC4 allosteric potentiator project, cell-based, HEK293 mu-opioid receptor line (AID 449724;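 active means calcium signal rise more than 3 SD above the low-dose agonist control mean, in both duplicate plates and the primary screen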;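 further: HEK293 cells carrying mu-opioid receptor only with no TRPC4 channel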). The note with it: Fluo-4 calcium flux, at 10 µM, compound added before EC20 DAMGO stimulus; stronger effect = higher value.

Chain of Short transient receptor potential channel 6 (Mus musculus) (Q61143 whole entry, looked up): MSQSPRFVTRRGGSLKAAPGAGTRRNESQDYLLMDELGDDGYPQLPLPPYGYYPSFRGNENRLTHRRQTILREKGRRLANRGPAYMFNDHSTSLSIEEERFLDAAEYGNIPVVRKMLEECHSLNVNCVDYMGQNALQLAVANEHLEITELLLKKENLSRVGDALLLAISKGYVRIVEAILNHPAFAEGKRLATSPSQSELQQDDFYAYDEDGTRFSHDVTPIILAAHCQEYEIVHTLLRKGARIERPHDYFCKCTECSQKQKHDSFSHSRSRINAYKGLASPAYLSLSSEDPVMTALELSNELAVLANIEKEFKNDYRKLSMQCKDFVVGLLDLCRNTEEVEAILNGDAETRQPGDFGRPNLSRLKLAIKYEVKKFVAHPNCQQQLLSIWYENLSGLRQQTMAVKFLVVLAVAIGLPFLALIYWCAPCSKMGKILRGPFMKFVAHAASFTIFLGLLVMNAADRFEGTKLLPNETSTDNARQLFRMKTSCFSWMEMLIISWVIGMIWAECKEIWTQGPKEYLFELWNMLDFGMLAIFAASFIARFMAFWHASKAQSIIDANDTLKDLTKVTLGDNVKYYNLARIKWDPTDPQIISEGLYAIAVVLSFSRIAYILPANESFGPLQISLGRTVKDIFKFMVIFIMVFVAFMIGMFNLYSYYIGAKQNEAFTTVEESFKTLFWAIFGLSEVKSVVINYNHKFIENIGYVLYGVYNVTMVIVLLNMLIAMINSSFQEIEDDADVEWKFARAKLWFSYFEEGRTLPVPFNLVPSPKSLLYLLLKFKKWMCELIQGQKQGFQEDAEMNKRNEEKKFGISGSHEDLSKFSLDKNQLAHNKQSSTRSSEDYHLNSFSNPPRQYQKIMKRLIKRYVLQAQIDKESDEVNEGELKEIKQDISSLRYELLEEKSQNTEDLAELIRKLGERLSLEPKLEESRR
Chain of Short transient receptor potential channel 4 (Mus musculus) (Q9QUQ5 whole entry, looked up): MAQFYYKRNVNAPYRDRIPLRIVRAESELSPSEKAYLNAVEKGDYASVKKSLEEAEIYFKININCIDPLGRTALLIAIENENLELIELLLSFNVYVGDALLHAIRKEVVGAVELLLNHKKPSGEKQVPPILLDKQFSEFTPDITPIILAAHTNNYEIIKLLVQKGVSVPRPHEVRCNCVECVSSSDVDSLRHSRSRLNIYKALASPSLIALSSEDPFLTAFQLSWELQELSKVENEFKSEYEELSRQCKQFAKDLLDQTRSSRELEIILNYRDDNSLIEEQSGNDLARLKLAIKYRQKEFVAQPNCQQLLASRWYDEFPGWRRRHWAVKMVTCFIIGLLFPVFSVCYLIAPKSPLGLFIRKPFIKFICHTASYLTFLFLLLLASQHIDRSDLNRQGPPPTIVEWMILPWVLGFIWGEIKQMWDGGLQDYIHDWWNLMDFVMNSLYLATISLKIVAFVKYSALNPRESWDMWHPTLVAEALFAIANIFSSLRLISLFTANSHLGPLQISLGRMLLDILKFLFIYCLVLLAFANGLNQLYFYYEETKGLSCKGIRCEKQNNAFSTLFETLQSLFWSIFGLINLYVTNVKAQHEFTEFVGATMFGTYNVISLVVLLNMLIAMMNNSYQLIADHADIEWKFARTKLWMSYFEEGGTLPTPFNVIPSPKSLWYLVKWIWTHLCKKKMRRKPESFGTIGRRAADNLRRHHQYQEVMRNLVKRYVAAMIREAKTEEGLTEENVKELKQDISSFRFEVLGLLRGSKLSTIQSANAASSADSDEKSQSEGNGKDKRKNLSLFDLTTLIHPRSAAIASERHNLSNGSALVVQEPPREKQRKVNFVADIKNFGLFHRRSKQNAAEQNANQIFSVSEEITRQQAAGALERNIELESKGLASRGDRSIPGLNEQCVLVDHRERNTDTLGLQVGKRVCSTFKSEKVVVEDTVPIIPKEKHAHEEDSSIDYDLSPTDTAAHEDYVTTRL

Regarding `Cc1cc(Oc2ccc(C(C)(C)C)cc2)nc(N2CCOCC2)n1`, the result in experiment [1], in experiment [2], in experiment [3], in experiment [5], in experiment [6] and in experiment [7] was inactive. Also, the outcome in experiment [8], in experiment [9], in [10], in [11], in experiment [12] and in experiment [13] was inactive. Moreover, the outcome in experiment [14], in experiment [16] and in [17] was inactive. Moreover, the potentiation in experiment [4] was 7% (active); in experiment [15] it was 21.6% (active).
As to `CCOc1ccccc1NC(=O)CN(c1ccc(OC)cc1)S(=O)(=O)c1c(C)[nH]c(=O)[nH]c1=O`, the outcome in [1], in experiment [2], in [3], in experiment [4], in [5] and in experiment [6] was inactive. The result in experiment [7], in [8], in experiment [9], in [10], in [11] and in experiment [12] was inactive. In addition, the result in experiment [13], in [14], in [16] and in experiment [17] was inactive. In experiment [15], the potentiation was 16.4% (active).
Consider `Cc1ccc(/C=C/C(=O)NC2CCCCCCC2)o1`, for which the result in experiment [1], in experiment [2], in experiment [3], in experiment [5], in experiment [6] and in experiment [7] was inactive. Also, the outcome in [8], in experiment [9], in [10], in experiment [11], in [12] and in experiment [13] was inactive. Further, the result in experiment [14], in experiment [16] and in [17] was inactive. For the same compound, the potentiation in experiment [4] is 16% (active); in experiment [15], 19.1% (active).
As to `C/C=C/Cn1c(SCCCc2ccccc2)nc2c1c(=O)[nH]c(=O)n2C`, the result in [1], in experiment [2], in [5], in experiment [6], in experiment [7] and in experiment [8] was inactive. The outcome in experiment [9], in experiment [10], in [11], in [12], in experiment [13] and in experiment [14] was inactive. Further, the result in [16] and in experiment [17] was inactive. The values for the potentiation in experiment [3], in [4] and in experiment [15] were 12% (active), 27% (active) and 88.5% (active), respectively.
In the case of `OC(CNCCC(c1ccccc1)c1ccccc1)COc1ccccc1` (stereo not drawn), the result in experiment [1], in experiment [2], in [3], in experiment [4], in experiment [5] and in experiment [6] was inactive. Moreover, the result in experiment [7], in experiment [8], in [9], in [10], in experiment [11] and in [12] was inactive. Further, the outcome in experiment [13], in experiment [14], in experiment [15], in [16] and in experiment [17] was inactive.
With `Cc1ccc(CS(=O)(=O)CCC(=O)NCCC2=CCCCC2)cc1`, the outcome in [1], in experiment [2], in experiment [4], in experiment [5], in [6] and in experiment [7] was inactive. Further, the result in experiment [8], in experiment [9], in [10], in experiment [11], in experiment [12] and in experiment [13] was inactive. Moreover, the result in experiment [14], in experiment [16] and in experiment [17] was inactive. Besides, the values for the potentiation in [3] and in experiment [15] were 14% (active) and 18.2% (active), respectively.
Turning to `CCCCc1nnc(NC(=O)C2CCN(c3ncnc4sc(C)c(C)c34)CC2)s1`, the outcome in [1], in experiment [2], in [3], in [4], in experiment [5] and in experiment [6] was inactive. Besides, the result in experiment [7], in experiment [8], in [9], in experiment [10], in [11] and in experiment [12] was inactive. Moreover, the outcome in experiment [13], in experiment [14], in experiment [15], in [16] and in [17] was inactive.
Take `Cc1ccc(S(=O)(=O)NC(C(=O)Oc2cc3oc(=O)cc(C)c3cc2Cl)C(C)C)cc1` (stereo not drawn): the result in experiment [1], in experiment [2], in experiment [3], in experiment [4], in experiment [5] and in [6] was inactive. The outcome in experiment [7], in [8], in experiment [9], in [10], in experiment [11] and in [12] was inactive. The outcome in experiment [13], in [14], in [15], in [16] and in experiment [17] was inactive.
Regarding `CCOC(=O)CC(NC(=O)c1cc2cc(Cl)cc(Cl)c2oc1=O)c1cccc([N+](=O)[O-])c1` (stereo not drawn), the result in [1], in experiment [2], in [3], in experiment [5], in experiment [6] and in experiment [7] was inactive. The outcome in experiment [8], in experiment [9], in [10], in experiment [11], in [12] and in experiment [13] was inactive. The result in experiment [14], in [15], in experiment [16] and in experiment [17] was inactive. For the same compound, the potentiation in [4] is 35% (active).
In the case of `NC(=O)c1ccc(N2CCN(c3ncc(C(F)(F)F)cc3Cl)CC2)cc1`, the outcome in experiment [1], in experiment [2], in experiment [3], in experiment [4], in experiment [5] and in experiment [6] was inactive. Moreover, the outcome in experiment [7], in [8], in experiment [9], in experiment [10], in [11] and in experiment [12] was inactive. Besides, the result in experiment [13], in [14], in [16] and in experiment [17] was inactive. For the same compound, the potentiation in experiment [15] is 11.9% (active).
On to `CCOC(=O)CC(NS(=O)(=O)c1ccc(OC)c(C)c1)c1cccc([N+](=O)[O-])c1` (stereo not drawn), for which the outcome in experiment [1], in experiment [2], in experiment [3], in experiment [4], in experiment [5] and in experiment [6] was inactive. In addition, the outcome in experiment [7], in [8], in experiment [9], in [10], in experiment [11] and in experiment [12] was inactive. Also, the result in experiment [13], in [14], in [15], in experiment [16] and in experiment [17] was inactive.
As to `CC1CCCCC1NS(=O)(=O)c1ccc(S(=O)(=O)N2CCCC2)cc1` (stereo not drawn), the result in [1], in [2], in [3], in experiment [5], in experiment [6] and in [7] was inactive. The result in experiment [8], in experiment [9], in experiment [10], in experiment [11], in experiment [12] and in [13] was inactive. Further, the result in [14], in experiment [16] and in experiment [17] was inactive. Further, the potentiation is 32% (active) in experiment [4] and 11.2% (active) in [15].
With `CC(C)Cc1nc(N2CCN(C(=O)C(C)C)CC2)c(C#N)c2c1CCC2`, the outcome in experiment [1], in [2], in experiment [3], in [5], in [6] and in [7] was inactive. Moreover, the outcome in experiment [8], in experiment [9], in experiment [10], in experiment [11], in [12] and in experiment [13] was inactive. The outcome in experiment [14], in experiment [15], in experiment [16] and in experiment [17] was inactive. In addition, the potentiation in [4] was 33% (active).
For `Fc1ccc(CN2C3=NCCCN3c3ccccc32)cc1`, the result in experiment [1], in experiment [2], in experiment [3], in [4], in experiment [5] and in experiment [6] was inactive. Besides, the outcome in [7], in experiment [8], in experiment [9], in [10], in experiment [11] and in experiment [12] was inactive. Also, the result in experiment [13], in experiment [14], in experiment [15], in [16] and in experiment [17] was inactive.

The values are drawn from PubChem BioAssay.
